# From PubChem BioAssay (Tox21)
# Inconclusive results are not listed. A call without a number means that no potency is given here. Values without a mark were called inactive. Activity calls are given as the source filed them. Calls come from the whole dose curve; as a rule, active = well fitted curve in the direction sought with a large enough effect in the repeat runs; inconclusive = weak or mixed curves; inactive = no such curve, though single readings can be large; an effect the other way counts as inactive or inconclusive.
# What was measured:
# [1] = qHTS RealTime-Glo MT Cell Viability Assay in HEK293 cells - 16 hour (AID 1224872); note: top concentration of the series differs between compounds; nearly all actives have a fitted effect of over 50% in size
# In short: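 Tox21 10K qHTS, HEK293, 600 cells/well, RealTime-Glo reagent co-dispensed with cells; 5 h preincubation, compound by pintool, 37 C, luminescence at 0–40 h.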
# [2] = qHTS RealTime-Glo MT Cell Viability Assay in HepG2 cells - 8 hour (AID 1224873); note: nearly all actives have a fitted effect of over 55% in size
# In short: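 HepG2 cells (600/well) mixed with RealTime-Glo MT reagent, settled 5 h at 37 C/5% CO2 before compound addition. Nonlytic NanoLuc luminescence from viable-cell prosubstrate reduction read repeatedly during 40 h treatment at 37 C.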
# [3] = qHTS RealTime-Glo MT Cell Viability Assay in HEK293 cells - 40 hour (AID 1224874); settings: RealTime-Glo luminescence; max response: active compounds read low; note: nearly all actives have a fitted effect of over 50% in size
# In short: (§1)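 qHTS format; HEK293 cells with NanoLuc/prosubstrate reagent, 37 C/5% CO2 for 5 h pre-dosing; compounds 23 nL in DMSO; luminescence at each time point reflects viable cells.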
# [4] = A CellTox Green Cytotoxicity Assay to monitor cytotoxicity in HEK293 cells - 24 hour (AID 1224875); note: nearly all actives have a fitted effect of over 45% in size; note: potency is the fitted concentration of half-maximal effect
# In short: (§2)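 Each value comes from one timepoint of a single continuous run in which HEK293 cells with CellTox Green were exposed to compound for up to 40 h at 37 C, dye fluorescence rising with cell death.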
# [5] = qHTS RealTime-Glo MT Cell Viability Assay in HepG2 cells - 32 hour (AID 1224877); note: nearly all actives have a fitted effect of over 55% in size
# In short: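 Cells + NanoLuc/prosubstrate dispensed (600 cells/well) → 5 h at 37 C/5% CO2 → compounds in DMSO transferred → 40 h incubation at 37 C, luminescence read at 0, 8, 16, 24, 32, 40 h.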
# [6] = A CellTox Green Cytotoxicity Assay to monitor cytotoxicity in HepG2 cells - 24 hour (AID 1224878); note: nearly all actives have a fitted effect of over 45% in size
# In short: (§3)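 Continuous culture of HepG2 cells with a membrane-impermeant DNA dye; rising fluorescence marks dead cells. Compound exposure lasted up to 40 h at 37 C, with reads every 8 h from 0 h.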
# [7] = A CellTox Green Cytotoxicity Assay to monitor cytotoxicity in HepG2 cells - 40 hour (AID 1224879); note: nearly all actives have a fitted effect of over 40% in size
# In short: as §3
# [8] = A CellTox Green Cytotoxicity Assay to monitor cytotoxicity in HEK293 cells - 32 hour (AID 1224881); note: nearly all actives have a fitted effect of over 40% in size
# In short: as §2
# [9] = A CellTox Green Cytotoxicity Assay to monitor cytotoxicity in HepG2 cells - 16 hour (AID 1224876); note: nearly all actives have a fitted effect of over 45% in size
# In short: as §3
# [10] = qHTS RealTime-Glo MT Cell Viability Assay in HEK293 cells - 0 hour (AID 1224880); note: top concentration of the series differs between compounds; nearly all actives have a fitted effect of over 45% in size
# In short: as §1
Compound,Potency [1],Potency [2],max response [3] [%],Potency [4],Potency [5],Potency [6],Potency [7],Potency [8],Potency [9],Potency [10]
CCc1ccc(C)cc1,inactive,inactive,11.4,inactive,inactive,inactive,inactive,inactive,,
CC/C=C\C/C=C\C/C=C\CCCCCCCC(=O)OCC,inactive,inactive,-15.2,inactive,inactive,inactive,inactive,inactive,,
CC(=O)C(C)=O,inactive,inactive,13.9,inactive,inactive,inactive,,inactive,inactive,
Cc1ccc(N(CCO)CCO)cc1,inactive,inactive,0.166,inactive,inactive,inactive,inactive,inactive,,
Cc1oc(=O)oc1COC(=O)[C@@H]1N2C(=O)[C@@H](NC(=O)[C@H](N)c3ccccc3)[C@H]2SC1(C)C,inactive,inactive,6.21,inactive,inactive,inactive,inactive,inactive,,inactive
CC(C)(O)c1coc(S(=O)(=O)NC(=O)Nc2c3c(cc4c2CCC4)CCC3)c1,inactive,inactive,21.1,inactive,inactive,,,inactive,,inactive
COc1ccc(-n2nc(C(F)F)cc2-c2ccc(S(C)=O)cc2)cc1 (stereo unspecified),inactive,inactive,-24.7,inactive,inactive,,,inactive,,inactive
COC(CC(C)CCCC(C)(C)O)OC (stereo unspecified),inactive,inactive,1.35,inactive,inactive,inactive,inactive,,,
CC1C(C)(C)C2=C(C(=O)CCC2)C1(C)C (stereo unspecified),inactive,inactive,-12.9,inactive,inactive,,,,,inactive
CSSc1ccoc1C,inactive,inactive,0.757,inactive,inactive,inactive,inactive,inactive,,inactive
[Cl][Nd]([Cl])[Cl],inactive,inactive,2.18,inactive,inactive,inactive,inactive,inactive,,inactive
CC12CC3CC(C)(C1)CC(N)(C3)C2,inactive,inactive,3.93,inactive,inactive,inactive,inactive,inactive,,inactive
CC1CCCC(=O)C1=O (stereo unspecified),inactive,inactive,4.99,inactive,inactive,,,inactive,inactive,inactive
COc1cc(NC(C)CCCN)c2ncccc2c1 (stereo unspecified),inactive,inactive,-12.5,inactive,inactive,inactive,inactive,inactive,,inactive
CC1CCc2nccnc21 (stereo unspecified),inactive,inactive,-2.75,inactive,inactive,,,inactive,,inactive
CC[C@H]1OC(=O)[C@H](C)[C@@H](O[C@H]2C[C@@](C)(OC)[C@@H](O)[C@H](C)O2)[C@H](C)[C@@H](O[C@@H]2O[C@H](C)C[C@H](N(C)C)[C@H]2O)[C@](C)(O)C[C@@H](C)/C(=N\OCOCCOC)[C@H](C)[C@@H](O)[C@]1(C)O,inactive,inactive,-15,inactive,inactive,inactive,inactive,inactive,,inactive
O=S(=O)(Cl)c1c(Cl)cccc1Cl,inactive,inactive,-11.9,inactive,inactive,inactive,inactive,,,inactive
CC(=O)Oc1cccc(O)c1,inactive,inactive,-0.489,inactive,inactive,inactive,inactive,inactive,,inactive
CCCOC(=O)c1c(Cl)c(Cl)c(Cl)c(Cl)c1C(=O)OCCC,inactive,inactive,3.32,inactive,inactive,inactive,inactive,inactive,,inactive
CCCCOC(=O)CCCCC(=O)OCCCC,inactive,inactive,0.321,inactive,inactive,inactive,inactive,inactive,,inactive
COC(=O)c1sccc1S(N)(=O)=O,inactive,inactive,-18.1,inactive,inactive,inactive,,inactive,inactive,inactive
CCCCCCCCCCCCCOS(=O)(=O)O,inactive,inactive,-4.56,24.5 µM (active),inactive,,,,,inactive
CC(=O)c1ccc[nH]1,inactive,inactive,-0.568,inactive,inactive,inactive,inactive,inactive,,inactive
CCOC(=O)Oc1ccc(CCNC(=O)[C@H](CCSC)NC(C)=O)cc1OC(=O)OCC,inactive,inactive,14.4,inactive,inactive,inactive,inactive,inactive,,inactive
